# Results taken from PMC11062922 (Nature Chemical Biology, 2023).
# Like-named read-outs stand apart in the source and are kept apart here.
# Assays:
# ABL1 = tested on: ABL1; design: species or system human, MV4-11 + K-562 + COLO205 + SK-N-BE2 + OVCAR-8; conditions: read-out: apparent Kd, compound concentrations: 100 nM and 1000 nM (sheet 'Samples'), n = 1
# ABL2 = tested on: ABL2; design: species or system human, MV4-11 + K-562 + COLO205 + SK-N-BE2 + OVCAR-8; conditions: read-out: apparent Kd, n = 1
# FYN = tested on: FYN; design: species or system human, MV4-11 + K-562 + COLO205 + SK-N-BE2 + OVCAR-8; conditions: read-out: apparent Kd, compound concentrations: 100 nM and 1000 nM (sheet 'Samples'), n = 1
# HCK = tested on: HCK; design: species or system human, MV4-11 + K-562 + COLO205 + SK-N-BE2 + OVCAR-8; conditions: read-out: apparent Kd, compound concentrations: 100 nM and 1000 nM (sheet 'Samples'), n = 1
# LCK = tested on: LCK; design: species or system human, MV4-11 + K-562 + COLO205 + SK-N-BE2 + OVCAR-8; conditions: read-out: apparent Kd, compound concentrations: 100 nM and 1000 nM (sheet 'Samples'), n = 1
# RET = tested on: RET; design: species or system human, MV4-11 + K-562 + COLO205 + SK-N-BE2 + OVCAR-8; conditions: read-out: apparent Kd, compound concentrations: 100 nM and 1000 nM (sheet 'Samples'), n = 1
# RIPK2 = tested on: RIPK2; design: species or system human, MV4-11 + K-562 + COLO205 + SK-N-BE2 + OVCAR-8; conditions: read-out: apparent Kd, compound concentrations: 100 nM and 1000 nM (sheet 'Samples'), n = 1
# RIPK3 = tested on: RIPK3; design: species or system human, MV4-11 + K-562 + COLO205 + SK-N-BE2 + OVCAR-8; conditions: read-out: apparent Kd, compound concentrations: 100 nM and 1000 nM (sheet 'Samples'), n = 1
# TNK1 = tested on: TNK1; design: species or system human, MV4-11 + K-562 + COLO205 + SK-N-BE2 + OVCAR-8; conditions: read-out: apparent Kd, n = 1
# YES1 = tested on: YES1; design: species or system human, MV4-11 + K-562 + COLO205 + SK-N-BE2 + OVCAR-8; conditions: read-out: apparent Kd, compound concentrations: 100 nM and 1000 nM (sheet 'Samples'), n = 1
# BCR = tested on: BCR; design: species or system human, MV4-11 + K-562 + COLO205 + SK-N-BE2 + OVCAR-8; conditions: read-out: apparent Kd, compound concentrations: 100 nM and 1000 nM (sheet 'Samples'), n = 1
# GAK = tested on: GAK; design: species or system human, MV4-11 + K-562 + COLO205 + SK-N-BE2 + OVCAR-8; conditions: read-out: apparent Kd, n = 1
# CLK1 = tested on: CLK1; design: species or system human, MV4-11 + K-562 + COLO205 + SK-N-BE2 + OVCAR-8; conditions: read-out: apparent Kd; compound concentrations:100 nM and 1000 nM (sheet 'Samples'); n = 1
# CLK4 = tested on: CLK4; design: species or system human, MV4-11 + K-562 + COLO205 + SK-N-BE2 + OVCAR-8; conditions: read-out: apparent Kd; compound concentrations:100 nM and 1000 nM (sheet 'Samples'); n = 1
# Q6ZSR9 = Q6ZSR9 (human, UniProt Q6ZSR9); design: species or system MV4-11 + K-562 + COLO205 + SK-N-BE2 + OVCAR-8; conditions: read-out: apparent Kd; compound concentrations:100 nM and 1000 nM (sheet 'Samples'); n = 1
# Chain of Q6ZSR9 (Q6ZSR9 whole entry, looked up): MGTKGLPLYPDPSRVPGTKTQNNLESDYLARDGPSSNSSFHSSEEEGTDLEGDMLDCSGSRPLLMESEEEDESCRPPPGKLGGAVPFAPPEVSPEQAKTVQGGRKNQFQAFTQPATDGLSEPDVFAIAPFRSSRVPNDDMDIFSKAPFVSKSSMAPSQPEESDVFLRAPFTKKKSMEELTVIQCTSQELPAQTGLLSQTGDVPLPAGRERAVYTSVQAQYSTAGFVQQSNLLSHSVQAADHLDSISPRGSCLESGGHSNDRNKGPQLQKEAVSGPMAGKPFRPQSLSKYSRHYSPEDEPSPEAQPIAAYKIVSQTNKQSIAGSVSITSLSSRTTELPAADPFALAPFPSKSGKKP
# PTK6 = tested on: PTK6; design: species or system human, MV4-11 + K-562 + COLO205 + SK-N-BE2 + OVCAR-8; conditions: read-out: apparent Kd; compound concentrations: 100 nM and 1000 nM (sheet 'Samples'), CATDS: 7.71683723921405E-2; n = 1
# [1] = compound concentrations:100 nM and 1000 nM (sheet 'Samples')
structure (smiles),measurement,setting,value
CN1CCc2ccc(Nc3nccc(-c4c(-c5cccc(NC(=O)c6c(F)cccc6F)c5)nc5ccccn45)n3)cc2C1.Cl [GSK1010829B],potency estimated from few doses,ABL1; CATDS: 3.3461879574950899E-2,1490 nM
same,potency estimated from few doses,"ABL2; compound concentrations: 100 nM and 1000 nM (sheet 'Samples'), CATDS: 5.23803591077244E-2",515 nM
same,potency estimated from few doses,FYN; CATDS: 4.4096007495545798E-2,732 nM
same,potency estimated from few doses,HCK; CATDS: 7.6691780637307694E-2,270 nM
same,potency estimated from few doses,LCK; CATDS: 0.10139412977774399,180 nM
same,potency estimated from few doses,RET; CATDS: 6.1387367146580003E-2,387 nM
same,potency estimated from few doses,RIPK2; CATDS: 3.7106800723599898E-2,1110 nM
same,potency estimated from few doses,RIPK3; CATDS: 5.0630244265372597E-2,550 nM
same,potency estimated from few doses,"TNK1; compound concentrations: 100 nM and 1000 nM (sheet 'Samples'), CATDS: 4.6231570261128598E-2",661 nM
same,potency estimated from few doses,YES1; CATDS: 8.6634925532114604E-2,225 nM
CC(=O)N1CCN(c2ccc(Nc3nccc(-c4sc(C(C)C)nc4-c4cccc(NS(=O)(=O)c5ccccc5)c4)n3)cn2)CC1 [GSK1645872A],potency estimated from few doses,ABL1; CATDS: 2.9890665121479899E-2,746 nM
same,potency estimated from few doses,"ABL2; compound concentrations: 100 nM and 1000 nM (sheet 'Samples'), CATDS: 6.8030281480511795E-2",166 nM
same,potency estimated from few doses,BCR; CATDS: 2.6881466096611999E-2,991 nM
same,potency estimated from few doses,"GAK; compound concentrations: 100 nM and 1000 nM (sheet 'Samples'), CATDS: 3.3630312969228401E-2",566 nM
same,potency estimated from few doses,LCK; CATDS: 2.6338913401390801E-2,1050 nM
same,potency estimated from few doses,RIPK2; CATDS: 3.4620572917050799E-2,532 nM
same,potency estimated from few doses,RIPK3; CATDS: 4.0939196436341502E-2,381 nM
same,potency estimated from few doses,"TNK1; compound concentrations: 100 nM and 1000 nM (sheet 'Samples'), CATDS: 4.1915160463804002E-2",364 nM
same,potency estimated from few doses,YES1; CATDS: 4.4721674656853803E-2,324 nM
NS(=O)(=O)CCc1cccc(Nc2nccc(-c3c(-c4cccc(NC(=O)c5c(F)cccc5F)c4)nn4ccccc34)n2)c1 [GSK336735A],potency estimated from few doses,"ABL2; compound concentrations: 100 nM and 1000 nM (sheet 'Samples'), CATDS: 7.5550907623065294E-2",635 nM
same,potency estimated from few doses,FYN; CATDS: 5.89205391615404E-2,1140 nM
same,potency estimated from few doses,HCK; CATDS: 9.1712833747147296E-2,439 nM
same,potency estimated from few doses,LCK; CATDS: 8.1556930046594894E-2,546 nM
same,potency estimated from few doses,RET; CATDS: 0.15467463345214499,196 nM
same,potency estimated from few doses,RIPK3; CATDS: 7.11931563666406E-2,719 nM
same,potency estimated from few doses,"TNK1; compound concentrations: 100 nM and 1000 nM (sheet 'Samples'), CATDS: 8.7840058842797303E-2",475 nM
same,potency estimated from few doses,YES1; CATDS: 0.104182093569698,354 nM
COc1cc2ncn(-c3cc(OCCCc4ccccc4)c(C(N)=O)s3)c2cc1OC [GSK205189A],potency estimated from few doses,ABL2; [1],956 nM
same,potency estimated from few doses,CLK1,105 nM
same,potency estimated from few doses,CLK4,1340 nM
same,potency estimated from few doses,GAK; [1],663 nM
same,potency estimated from few doses,Q6ZSR9,1480 nM
same,potency estimated from few doses,TNK1; [1],42.3 nM
CC(=O)N1CCN(c2ccc(Nc3nccc(-c4sc(C(C)C)nc4-c4cccc(NS(=O)(=O)c5cccc(Cl)c5)c4)n3)cn2)CC1 [GSK1660437A],potency estimated from few doses,"ABL2; compound concentrations: 100 nM and 1000 nM (sheet 'Samples'), CATDS: 7.86907844661483E-2",351 nM
same,potency estimated from few doses,FYN; CATDS: 4.41921751489057E-2,1120 nM
same,potency estimated from few doses,"GAK; compound concentrations: 100 nM and 1000 nM (sheet 'Samples'), CATDS: 7.8355019854230004E-2",353 nM
same,potency estimated from few doses,LCK; CATDS: 4.6764709487854099E-2,973 nM
same,potency estimated from few doses,RIPK3; CATDS: 3.6291204942441098E-2,2010 nM
same,potency estimated from few doses,"TNK1; compound concentrations: 100 nM and 1000 nM (sheet 'Samples'), CATDS: 7.10025614221442E-2",418 nM
same,potency estimated from few doses,YES1; CATDS: 4.9089753875203201E-2,868 nM
CC(C)c1nc(-c2cccc(NS(=O)(=O)c3c(F)cccc3F)c2F)c(-c2ccnc(Nc3ccc(N4CCOCC4)nc3)n2)s1 [GSK2008607A],potency estimated from few doses,ABL1; CATDS: 2.52520437406713E-2,706 nM
same,potency estimated from few doses,"ABL2; compound concentrations: 100 nM and 1000 nM (sheet 'Samples'), CATDS: 7.58086527625733E-2",101 nM
same,potency estimated from few doses,BCR; CATDS: 3.4777380085243399E-2,355 nM
same,potency estimated from few doses,FYN; CATDS: 2.15624347754024E-2,1090 nM
same,potency estimated from few doses,"GAK; compound concentrations: 100 nM and 1000 nM (sheet 'Samples'), CATDS: 3.3626459583734003E-2",378 nM
same,potency estimated from few doses,HCK; CATDS: 2.4637154538395101E-2,751 nM
same,potency estimated from few doses,LCK; CATDS: 4.60457501367081E-2,215 nM
same,potency estimated from few doses,RET; CATDS: 4.3035202568940403E-2,241 nM
same,potency estimated from few doses,"TNK1; compound concentrations: 100 nM and 1000 nM (sheet 'Samples'), CATDS: 8.7218482008179707E-2",82.7 nM
same,potency estimated from few doses,YES1; CATDS: 2.6088425735390001E-2,653 nM
CN1CCN(Cc2cccc(-c3ccc4c(Nc5ccc(Oc6ccccc6)cc5)ccnc4c3)c2)CC1 [GW578342X],potency estimated from few doses,ABL1; CATDS: 7.7551536280391298E-2,1560 nM
same,potency estimated from few doses,HCK; CATDS: 0.21487500019283201,115 nM
same,potency estimated from few doses,LCK; CATDS: 8.3289760013849606E-2,1190 nM
same,potency estimated from few doses,PTK6,1600 nM
same,potency estimated from few doses,RIPK2; CATDS: 0.17287191269560401,177 nM
same,potency estimated from few doses,RIPK3; CATDS: 0.10117998061927,638 nM
same,potency estimated from few doses,YES1; CATDS: 0.46544607401261401,32.3 nM
Cn1cc(-c2ccc3c(c2)CCN3C(=O)Cc2cc(F)cc(C(F)(F)F)c2)c2c(N)ncnc21 [GSK2635225A],potency estimated from few doses,ABL1; CATDS: 0.14527180827686201,1130 nM
same,potency estimated from few doses,"ABL2; compound concentrations: 100 nM and 1000 nM (sheet 'Samples'), CATDS: 0.18446738219414099",647 nM
